# FBW7 activator – FBW7 E3 ligase activators, primary screen, biochemical, AlphaScreen, human. AID 1259310, 2017. 650,000 tested, 0.13% active. normalized activity (activation), % at 26.1 µM. AlphaScreen FBW7–phospho-cyclin E peptide binding, activator screen. F-box/WD repeat-containing protein 7 (Homo sapiens), Q969H0; in the data active = normalized activity above about 1.9%;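 also: purified mutant Fbw7 with reduced substrate affinity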
# MITF primary – MITF inhibitors, primary screen, biochemical, AlphaScreen, human. AlphaScreen MITF homodimerization, bead proximity signal. inhibition, % at 2.6 µM. 650,000 tested, 0.91% active. AID 1259374, 2018; in the data active = inhibition above about 50%
# GPR151 ag – activators of human GPR151, primary screen, cell-based, PathHunter beta-arrestin, luminescence; PathHunter beta-arrestin GPR151 cells; 650,000 tested, 1% active; activation, % at 11.2 µM; AID 1508602, 2020; in the data active = activation above about 4.9%
# Target sequence (Q8TDV0 whole entry, looked up): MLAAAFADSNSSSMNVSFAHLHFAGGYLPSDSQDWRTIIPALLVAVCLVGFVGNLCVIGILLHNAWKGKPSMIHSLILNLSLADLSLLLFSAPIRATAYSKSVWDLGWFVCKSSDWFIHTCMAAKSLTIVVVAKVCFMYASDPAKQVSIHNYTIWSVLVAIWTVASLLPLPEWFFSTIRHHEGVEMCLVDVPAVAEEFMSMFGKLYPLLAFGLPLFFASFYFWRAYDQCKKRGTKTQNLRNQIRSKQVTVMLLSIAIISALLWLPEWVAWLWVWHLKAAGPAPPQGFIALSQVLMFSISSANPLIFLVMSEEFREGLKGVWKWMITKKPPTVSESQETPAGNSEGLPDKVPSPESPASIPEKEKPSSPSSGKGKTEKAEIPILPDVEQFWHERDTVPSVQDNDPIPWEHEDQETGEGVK
# TEAD-YAP inh – TEAD-YAP interaction inhibition, primary screen, TEAD-YAP interaction inhibitor project, luminescence, HEK-TIYL cells. TEAD-Gal4/YAP UAS-luciferase luminescence. inhibition, % at 9.12 µM. 640,000 tested, 1.4% active. AID 1259422, 2018; in the data active = inhibition above about 32%
# GPR151 confirm – GPR151 activators, triplicate retest, confirmation, cell-based, PathHunter beta-arrestin, luminescence. shares compounds with GPR151 ag. GPR151 PathHunter beta-arrestin cells, 90 min; % of EA-reagent control over plate median. activation, % at 11.2 µM. 6,700 tested, under 10 active;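 active = mean percent activation across replicates above the confirmation screen cutoff of 4.91%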
# GPR119 ag – GPR119 activators in beta-arrestin cells, counter-screen for GPR151 activator project, cell-based, PathHunter beta-arrestin, luminescence, triplicate | shares compounds with GPR151 ag | 90 min; 0 = compound-well median, 100 = enzyme-acceptor control | activation, % at 11.2 µM | 6,700 tested, 0.3% active | AID 1508611, 2020;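 active = mean percent activation in the counterscreen above 29.09%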;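 also: counterscreen on off-target GPR119 to flag nonselective hits from the GPR151 activator screen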
# Numbers stand for hits; . = inactive; / = no result shown. Only some compounds are listed: those with a hit (about 3.5% of all), similar ones and a draw of the others.
SMILES,FBW7 activator,MITF primary,GPR151 ag,TEAD-YAP inh,GPR151 confirm,GPR119 ag
CC(=O)NC1C(Oc2cc(C)ccc2C)OC(CO)C(O)C1O (configuration not stated),.,.,5.8,.,.,.
CC(=O)c1ccc(N2CCN(Cc3ccoc3)CC2)cc1,.,.,5.9,.,.,.
CCOC(=O)c1[nH]c(C)c(C(=O)Nc2ccc(Br)cc2F)c1C,.,.,.,.,/,/
O=C(Nc1c2c(nn1-c1ccc(Cl)cc1)CS(=O)(=O)C2)C1CCCCC1,.,.,.,.,/,/
COc1ccc2oc(=O)c(C(=O)NCCN3CCOCC3)cc2c1,.,.,.,.,/,/
Cc1ccc(N(CC(=O)Nc2cccc(Cl)c2C)S(C)(=O)=O)cc1C,.,.,5.3,.,.,.
O=C(C1CCCC1)N1CCC(c2nc3c(nnn3Cc3ccccc3)c(=O)[nH]2)CC1,.,.,.,.,/,/
Cc1cnc(Nc2cccc(N(C)C)c2)nc1NCCN(C(C)C)C(C)C,.,.,.,.,/,/
O=C(O)CNS(=O)(=O)c1ccc(Br)s1,.,.,.,.,/,/
Cc1ccc(C)c(CN2CCc3nnc(CCNC(=O)COc4ccccc4)n3CC2)c1,.,.,8.8,.,.,.
Cc1cc(C)nc(N2CCC(C(=O)Nc3ccc(Cl)cc3Cl)CC2)n1,.,.,9.5,.,.,.
c1ccc(CNc2ccnc(-c3ccccc3)n2)cc1,.,.,.,.,/,/
O=C(Nc1ccc(F)cc1F)C1CCCN(c2ncnc3c2nc2n3CCCCC2)C1 (configuration not stated),.,.,.,.,/,/
CCCC(=O)N1CCN(c2ccc(NC(=O)Cc3ccccc3)cc2)CC1,.,.,.,.,/,/
CC(C)(CO)NCC(O)COCc1ccc(Cl)cc1 (configuration not stated),.,.,.,.,/,/
O=C1C(Nc2ccccc2)=CC(c2ccc3c(c2)OCO3)N1c1ccccc1 (configuration not stated),.,.,.,.,/,/
O=C(O)c1ccc2c(=O)[nH]c(CSc3nnc(Nc4ccccc4)s3)nc2c1,.,.,8.4,.,.,.
CCOc1ccc(C2NC(=S)NC3=C2C(=O)CCC3)cc1 (configuration not stated),.,.,5.8,.,.,.
CN(C(=O)c1ccc(F)cc1)c1ccccc1C(=O)NCc1ccccc1,.,.,9.0,.,.,.
CCN(CC)C(=O)C1=CC2([N+](=O)[O-])CN(CC(=O)O)CC([N+](=O)[O-])(C1)C2 (configuration not stated),.,.,.,.,/,/
COc1ccc(NC(=O)C(=O)NNC(=O)c2cccc(OC)c2)cc1,.,.,6.1,.,.,.
COc1cccc(NC(=O)CSc2nnc(-c3ccc(C)cc3)c(-c3ccc(C)cc3)n2)c1,.,.,.,.,/,/
O=C(c1ccco1)N1CCN(C(=O)c2cnn(-c3ccccc3Cl)c2-n2cccc2)CC1,.,.,.,.,/,/
CC(=O)c1ccccc1OCCCN1CCOCC1,.,.,.,.,/,/
COc1ccc(N(CC(=O)Nc2cccc(Cl)c2C)S(C)(=O)=O)cc1OC,.,.,.,.,/,/
SMILES,FBW7 activator,MITF primary,GPR151 ag,TEAD-YAP inh,GPR151 confirm,GPR119 ag
COc1ccc(Nc2ncnc3c2cnn3-c2ccc(Cl)cc2)cc1Cl,.,.,11.1,.,.,.
C1=CCC(CN2CCN(C3CCCC3)CC2)CC1 (configuration not stated),.,.,5.1,.,.,.
CCCNc1nc(Nc2ccc(C)cc2)nc(N2CCCC2)n1,.,.,4.9,.,.,.
CCCCNc1ncnc(N)c1[N+](=O)[O-],.,.,.,.,/,/
COC(=O)c1ccccc1NC(=O)c1ccc(Cl)c(Cl)c1,.,.,5.1,.,.,.
Cc1csc(CN(C)C(=O)CC2C(=O)NCCN2CC2CCCCC2)n1 (configuration not stated),.,.,5.3,.,.,.
Oc1[nH]c(=S)sc1/C=C1\C=Nc2ccc(Br)cc21,.,.,6.0,.,.,.

# Screens deposited in PubChem by The Scripps Research Institute Molecular Screening Center.
